Compounds with a hit are over-represented: about 5.4% of the library has one in this group of screens.
ALR H2O2 inh = blocks human ALR sulfhydryl oxidase activity. P55789. purified ALR, DTT oxidation, H2O2 HRP-luminol luminescence. inhibition, % (test concentration not listed). 290,000 tested, 3.8% active. AID 485317;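 active means mean replicate inhibition above about 79%, with every replicate also reaching it, limit read from the data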
Target sequence (P55789 whole entry, looked up): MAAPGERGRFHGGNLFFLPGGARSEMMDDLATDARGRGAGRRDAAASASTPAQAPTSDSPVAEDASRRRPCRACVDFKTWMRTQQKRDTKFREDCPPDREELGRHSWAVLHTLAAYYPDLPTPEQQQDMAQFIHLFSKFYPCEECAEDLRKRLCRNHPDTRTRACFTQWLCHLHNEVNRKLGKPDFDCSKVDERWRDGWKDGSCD
APOBEC3A inh = inhibitors of human APOBEC3A DNA deaminase | P31941 | recombinant A3A, FAM/TAMRA ssDNA deamination fluorescence | inhibition, % at 20 µM | 330,000 tested, 0.41% active;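 active means at least 40% inhibition at 20 µM here, with at most 30% in a related deaminase screen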
Target sequence (P31941 whole entry, looked up): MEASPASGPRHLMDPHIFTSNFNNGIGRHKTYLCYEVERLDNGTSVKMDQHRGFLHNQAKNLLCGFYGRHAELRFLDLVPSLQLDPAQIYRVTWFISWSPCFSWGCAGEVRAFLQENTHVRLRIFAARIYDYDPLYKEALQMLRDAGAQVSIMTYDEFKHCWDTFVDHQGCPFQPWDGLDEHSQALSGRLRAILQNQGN
aDG glyco act = alpha-DG glycosylation activation; Pro5-aDG cells, alpha-DG glycosylation AlphaScreen (IIH6); 0% Pro5, 100% B10-LARGE cell signal; activation, % at 10 µM; 360,000 tested, 0.22% active; AID 624168;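 active means activation of at least 8% versus controls, or a plate z-score of at least 8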;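 further: Pro5 are CHO cells carrying HIG-tagged alpha-DG that lacks glycosylation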
APOBEC3G inh = APOBEC3G (human) deaminase inhibition. Q9HC16. recombinant A3G, ssDNA deamination FAM/TAMRA fluorescence. inhibition, % at 20 µM. 330,000 tested, 0.28% active;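 active means inhibition of at least 40% at 20 µM, with no more than 30% in the related APOBEC3A deaminase screen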
PHOSPHO1 block = PHOSPHO1 (human) inhibition; recombinant PHOSPHO1, absorbance phosphatase assay; 290,000 tested, 1.1% active; AID 1565; inhibition, % at 13.3 µM; in the data active means inhibition above about 60%
rCAG binder = r(CAG) repeat RNA binding. TO-PRO-1 dye displacement fluorescence. inhibition, % at 3 µM. 370,000 tested, 1.3% active. AID 651821;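 active means inhibition above the plate cutoff, the mean of all test compounds on that plate plus 3 SD, cut at about 35% in these data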;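 further: higher means more dye released from RNA so lower well fluorescence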
A number is an active result; i = inactive; nt = not tested or not shown.

SMILES	ALR H2O2 inh	APOBEC3A inh	aDG glyco act	APOBEC3G inh	PHOSPHO1 block	rCAG binder
Cc1ccc(-c2cc(C(=O)N3CCN(c4ncccn4)CC3)c3ccccc3n2)cc1	i	i	i	i	69	i
O=C(O)Cn1c2c(c3ccccc31)CSc1ccc(Cl)cc1-2	i	nt	i	nt	i	58
COc1ccccc1CNC(=O)c1ccc2c(=O)n3c(nc2c1)CCCCC3	i	i	i	i	65	i
CCCC(=O)N1CCC[C@]2(CC[C@@H](CCC(=O)N(CC)CC)O2)C1	nt	nt	nt	nt	nt	i
COc1cc(/C=C/C(=O)C2C(=O)C=C(C)OC2=O)cc(OC)c1O (centres undefined)	99	i	i	i	i	i
COc1ccc(-c2nc(NC3=NCCCCC3)sc2C)cc1	98	i	i	i	i	i
OCCN(CCO)CC(O)CN1c2ccccc2Sc2ccccc21 (centres undefined)	99	i	i	i	i	nt
CC1(C)Cc2c(C#N)c(N)sc(=S)c2CO1	i	i	i	i	79.5	i
CC(=O)NC1CCCCN(C(C)C)C1=O (centres undefined)	nt	nt	nt	nt	nt	i
CCCCNC(=O)CC1Nc2ccccc2NC1=O (centres undefined)	i	i	i	i	i	i
C#CCCN([C@H](C(=O)OC)C(C)CC)S(=O)(=O)c1ccccc1Br (some centres undefined)	nt	nt	nt	nt	nt	i
COc1ccccc1NCCC(=O)OCC(=O)NC1CC1	99	i	i	i	i	i
C[C@@H]1ON(C)[C@H]2C[C@H]3c4[nH]c5cccc(-c6cccc(F)c6)c5c4CCN3C(=O)[C@@H]12	nt	nt	nt	nt	nt	i
Cn1c(=O)oc2cc(S(=O)(=O)CCC(=O)N3CCN(c4ccccc4)CC3)ccc21	i	i	i	i	i	i
Cc1ccccc1NC(=O)OC1CCC12CCCCC2 (centres undefined)	nt	nt	nt	nt	nt	i
Cc1cccc2cc3c(N)c(C(=O)N4CCc5ccccc54)sc3nc12	i	i	i	i	i	i
COc1ccc(N2CCN(CCCNC(=O)CCOC(C)(C)C)CC2)cc1	nt	nt	nt	nt	nt	i
CN(C)c1cccc(C(=O)NNC(=S)NC2CCCC2)c1	99	i	i	i	i	i
N#CC1=C(N)Oc2cc3ccccc3cc2C1c1cccs1 (centres undefined)	nt	i	i	i	62	i
Cc1ccc(S(=O)(=O)Nc2ccccc2C(N)=O)cc1	i	i	i	i	i	i
O=C(c1ccc(S(=O)(=O)c2ccc(F)cc2)c([N+](=O)[O-])c1)N1CCCCCC1	96	i	i	i	i	i
CCN(Cc1ccccc1)C(=O)C1CCCN(c2ncccn2)C1 (centres undefined)	nt	nt	nt	nt	nt	i
COc1ccc(CN2CCC(CNC(=O)Nc3ccc(Cl)cc3)CC2)cc1	nt	nt	nt	nt	nt	i
CCN1CCN(C(=O)c2ccccc2Nc2ccc(SC(F)F)cc2)CC1	90	i	i	i	i	i
Cc1ccc(CNC(=O)/C(C#N)=C\c2ccc(N(C)C)cc2)cc1	97.9	i	nt	i	i	nt
SMILES	ALR H2O2 inh	APOBEC3A inh	aDG glyco act	APOBEC3G inh	PHOSPHO1 block	rCAG binder
CCC(C(=O)N1CCN(Cc2ccc3c(c2)OCO3)CC1)n1c(=O)[nH]c2ccccc2c1=O (centres undefined)	i	i	i	i	70	i
COCCn1nnnc1SCC(=O)NCc1ccc2c(c1)OCO2	96	i	i	i	i	i
CCOC(=O)N1C(=O)C[C@](Sc2ccc(OC)cc2)(C(=O)N(C)C)[C@H]1c1ccc(OC)cc1	nt	nt	nt	nt	nt	i
CCc1ccc(-n2c(SCC(=O)c3ccc4c(c3)NC(=O)CO4)nc3ccccc3c2=O)cc1	i	i	i	i	60.0	i
COc1ccc(C2SCC(=O)N2c2ccc(OC)cc2)cc1 (centres undefined)	i	i	i	i	i	i
Cc1cc(C(=O)NN=C2CCCCC2)c2ccccc2n1	84	nt	i	nt	i	i
OC(c1ccccc1)(c1ccccc1)C1CCN(CCCOc2cccc(F)c2)CC1	nt	nt	nt	nt	nt	i
O=C(NCCCN1CCN(c2ccc(F)cc2)CC1)Nc1ccccc1	nt	nt	nt	nt	nt	i
Cc1cc(C)cc(OC(C)CCN2CCC(C(O)(c3ccccc3)c3ccccc3)CC2)c1 (centres undefined)	nt	nt	nt	nt	nt	i
CC(C)(C)OC(=O)CC[C@@H](C(=O)NCCCCCCCCCCC(=O)N1CCN(C(=O)OC(C)(C)C)CC1)n1cc(CCCCCNC(=O)OC(C)(C)C)nn1	i	i	i	i	nt	i
CC(CN1c2ccccc2Sc2ccccc21)N(C)C (centres undefined)	99	i	i	i	i	i
C=CCN(c1ccccc1)S(=O)(=O)c1cc2c(cc1C)N(C)CCO2	97	i	i	i	i	i
CN=c1scc(C)n1/N=C/c1ccc(O)cc1O	99	i	i	i	i	i
COC(=O)[C@]12C[C@H](CC(=O)NCc3ccc(C)o3)C(=O)N(CCc3ccc(OC)c(OC)c3)C1=C[C@H](C(C)(C)C)O[C@@H]2C	nt	nt	nt	nt	nt	i
Cc1cc(/C=C2\C(=N)N3N=C(CC(=O)N4CCOCC4)SC3=NC2=O)c(C)n1Cc1ccccc1	i	i	i	i	i	i
COc1cc([N+](=O)[O-])cc(CN2CCCCC2)c1O	98	i	i	i	i	i
COc1cccc(/C=C2\CC3(OC(=O)c4ccc(Cl)cc4)CCCN2C3)c1 (centres undefined)	nt	nt	nt	nt	nt	i
CCOC(=O)C1(C)CCCN(C(=O)COc2ccccc2)C1 (centres undefined)	nt	nt	i	nt	nt	i
C[C@H](CO)N1C[C@H](C)[C@@H](CN(C)C(=O)Nc2ccc(N3CCN(C)CC3)cc2)OCc2cn(nn2)CCCC1=O	nt	nt	nt	nt	nt	i
Cc1ccccc1C(=O)N(Cc1ccccn1)CC1CCCO1 (centres undefined)	nt	nt	nt	nt	nt	i
Cc1ccc(OCC(=O)NC(=S)Nc2ccc(Br)c(C)n2)cc1	i	i	i	i	84	i
NC(=S)NNc1c(F)c(F)c(F)c(F)c1F	98	i	i	i	i	i
COCCN(CCOC)S(=O)(=O)c1ccc(C(=O)Nc2ccc(S(=O)(=O)Nc3nccc(C)n3)cc2)cc1	90	i	i	i	i	i
O=C1OC(c2ccccc2)/C(=C(/O)c2ccc(Cl)cc2)C1=O (centres undefined)	98	i	i	i	i	i
COc1ccc([C@H]2[C@H](C(=O)OC(C)(C)C)N3N=Cc4ccccc4C3C23C(=O)c2ccccc2C3=O)cc1OC (some centres undefined)	i	i	9.9	i	i	nt
SMILES	ALR H2O2 inh	APOBEC3A inh	aDG glyco act	APOBEC3G inh	PHOSPHO1 block	rCAG binder
O=C(NCC(c1cccnc1)N1CCN(c2ccc(F)cc2)CC1)c1ccccc1 (centres undefined)	i	i	i	i	i	i
Cc1cccc(C(=O)NCCN2CCN(c3ccccc3)CC2)c1	nt	i	i	i	i	i
COc1cc2c(cc1NC(=O)Nc1ccccc1)oc1ccccc12	i	i	i	i	i	35
COc1cc(-n2c(C)cc(O)cc2=O)ccc1Cl	nt	nt	nt	nt	nt	i
CCN(CC)c1ccc2c(c1)oc(=O)c1c(Cl)cc(=O)oc12	97.0	i	i	i	i	nt
O=C(CCN1CCN(c2ccccc2)CC1)N/N=C/c1ccccc1O	84	i	i	i	i	i
O=C(CSc1ncnc2c(-c3ccc(Cl)cc3)nsc12)c1ccccc1	i	i	i	i	72.9	i
COc1cc(/C=N/NC(=O)c2cccc(S(=O)(=O)N3CCCC3)c2)ccc1O	99	i	i	i	nt	i
Nc1[nH]c(C(=O)c2ccccc2)c(-c2ccc(Cl)cc2)c1C(=O)c1c[nH]c2ccc(F)cc12	nt	nt	nt	nt	nt	i
